HT1080NT lethal – qHTS for induction of synthetic lethality in tumor cells producing 2HG: qHTS for the HT-1080-NT fibrosarcoma cell line; Potency, µM (series often up to 46.1 µM), for the others: at the highest dose activity, negative = less viability, actives largely listed as cytotoxic; hit rate 1.6% among 360,000; HT-1080-NT fibrosarcoma viability, CellTiter-Glo ATP luminescence, 48 h;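 further: NT is the 2HG producing partner of a matched IDH1 knockdown line; potency means the concentration at half of the fitted maximal effect; 0% = DMSO-treated cells and -100% = media-only wells without cells; nearly all actives have a fitted effect of over 55% in size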
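Compounds were tested in concentration-response format on HT-1080-NT cells for 48 hours at 37 degrees C. Cell viability came from CellTiter-Glo luminescence; curves were classified by r2, response magnitude and activity.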
IL1B secr inh – qHTS for Inhibitors of Inflammasome Signaling: IL-1-beta AlphaLISA Primary Screen | THP-1 LPS/ATP IL-1B secretion, AlphaLISA, 16 h; hits give low values | activity change, % at 57.5 µM | hit rate 4.7% among 360,000; in the data active means activity change below about -50%; inconclusive means mostly about -30% to -49%
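Secreted IL-1B measured by AlphaLISA bead assay after 16 h compound exposure of THP-1 cells; compounds (final up to 57.5 uM) added 1 h before LPS (250 ng/mL) and ATP (1.25 mM) stimulation; lower signal means less secretion.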
DT40 TDP1 no CPT – qHTS for Inhibitors of human tyrosyl-DNA phosphodiesterase 1 (TDP1): qHTS in cells in absence of CPT; hit rate 15% among 420,000; DT40 Tdp1-/- hTDP1 cells, no CPT, ATP luminescence, 48 h; AID 686978, 2013; Potency, µM (titrated, usually from 46.2 µM), without a hit: at the top dose activity change, negative = growth inhibition, hits mostly inhibitors; further: potency means the concentration at half of the fitted maximal effect; nearly all actives have a fitted effect of over 55% in size
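Readout: luminescence from CellTiter-Glo after 30 min in the dark at RT. Cells: DT40 Tdp1-/- with stable hTDP1, 400/well. Exposure: compounds alone, ≥48 hr, 37 °C.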
HT1080 IDH1KD tx – qHTS for induction of synthetic lethality in tumor cells producing 2HG: qHTS for the HT-1080-IDH1KD cell line; HT-1080 IDH1 knockdown viability, ATP luminescence, 48 h; Potency, µM (top dose mostly 46.1 µM), for inactives: top-dose activity, negative = toxicity, usual class: cytotoxic; hit rate 2% among 360,000; AID 686971, 2013;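 further: potency means the concentration at half of the fitted maximal effect; 0% = DMSO wells and -100% = cell-free medium wells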
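Cytotoxicity counter-line: IDH1KD HT-1080, 48 h, CellTiter-Glo. Curves classed by r2, magnitude and activity.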
TDP1 cell CPT – qHTS for Inhibitors of human tyrosyl-DNA phosphodiesterase 1 (TDP1): qHTS in cells in presence of CPT; Potency, µM (doses to about 46.2 µM), for the others: at the top dose activity change, negative = growth inhibition, hits mostly inhibitors; chicken DT40 Tdp1-/-;hTDP1 cells + 20 nM CPT, ATP luminescence, 48 h; hit rate 12% among 420,000; further: potency means the concentration at half of the fitted maximal effect; nearly all actives have a fitted effect of over 55% in size
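Chicken DT40 Tdp1-/- cells stably complemented with human TDP1 were seeded at 400 cells/well in medium containing 20 nM camptothecin, exposed to pin-transferred compounds, and grown at 37 °C for at least 48 hr. Viability was read as ATP luminescence.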
* marks the source's active call; other numbers are inactive results; i = inactive; ? = inconclusive; / = not tested or not shown; [ ] = remark or other dose. Rows were chosen to be rich in hits. Some 19% of all compounds tested hit in one or more screens of this group. Unless noted, the call rests on the fitted dose curve; in most records, active means well fitted curve in the direction sought with a large enough effect; inconclusive means small, poorly fitted or top-dose-only effect, or another doubt; inactive means no such curve, though single readings can be large; an effect the other way counts as inactive or inconclusive. Unless noted, on the % scale 0 is the no-effect control and ±100 the full control effect.

SMILES	HT1080NT lethal	IL1B secr inh	DT40 TDP1 no CPT	HT1080 IDH1KD tx	TDP1 cell CPT
COc1ccccc1CNC(=O)CCCCn1c(=O)c2ccccc2n(Cc2ccccc2F)c1=O	/	/	2.31µM*	/	3.66µM*
Cc1cccc(C)c1NC(=O)CN1C(=O)c2ccccc2Sc2ncccc21	/	/	-28.7%	/	?
COc1ccc(-c2noc(CSc3nnc(C)n3-c3ccc(F)cc3)n2)cc1	/	/	-26.3%	/	?
COCCCNC(=O)/C(C#N)=C/c1cc(C)[nH]c1C	-19.0%	2.5	?	-13.2%	-18.5%
Cc1ccc(C(C)C)c(OCC(=O)Nn2c(C)nc3ccccc3c2=O)c1	-2.9%	23.0	6.51µM*	-4.8%	-20.7%
CCOC(=O)c1c(C)[nH]c(-c2csc(N)n2)c1C	6.51µM*	42.0	?	4.61µM*	-16.7%
Cn1c(NC(=O)c2ccccc2)c(-c2ccccn2)c(=O)c2ccccc21	5.5%	2.4	-3.8%	17.6%	-21.1%
CCOC(=O)c1c(C)nc2sc3c(c2c1-c1ccc(OC)cc1)NC(c1ccccc1)NC3=O (stereo unspecified)	-16.8%	81.1	18.4µM*	-2.0%	?
CC(=O)c1cc(C#N)c(SCc2ccc([N+](=O)[O-])cc2)nc1C	22.5%	-6.1	5.2%	6.4%	-27.2%
O=C(NNc1c2ccccc2nc2ccccc12)c1ccccc1Cl	0.5%	60.4	?	-6.7%	-23.2%
O=C(c1ccc(S(=O)(=O)Nc2ccccc2F)cc1)N1CCC1	1.3%	-1.5	-10.3%	23.3%	-7.2%
Cc1cccc(C)c1N(CC(O)Cn1c2ccccc2c2ccccc21)S(C)(=O)=O (stereo unspecified)	?	-22.1	?	?	?
CCOc1ccccc1C1NC(=O)c2ccccc2O1 (stereo unspecified)	12.1%	30.5	-20.2%	12.8%	2.9%
Cc1ccc(NS(=O)(=O)c2cccc(C(=O)NNC(=O)c3cccn3C)c2)c(C)c1	1.7%	-29.3	-23.4%	9.1%	-12.7%
CC[C@H](CO)Nc1nc(Nc2cccc(Cl)c2)c2ncn(C(C)C)c2n1	?	-99.4*	9.2µM*	?	9.2µM*
CCNc1nc(NCC)n2c(SC(C(=O)Nc3cc(C)ccc3C)c3ccccc3)nnc2n1 (stereo unspecified)	-23.3%	?	11.6µM*	?	?
COc1ccccc1CNC(=O)CSc1nc2ccccc2c(=O)n1CCCN1CCOCC1	-5.3%	-1.7	-10.8%	5.0%	5.1%
OCC1(Cc2ccccc2C(F)(F)F)CCN(Cc2ccccc2)CC1	-23.8%	-61.0*	?	-13.3%	?
COc1ccc(NC(=O)C2(C)Cc3c(-c4cccc(C(F)(F)F)c4)ccnc3O2)cn1 (stereo unspecified)	?	67.8	2.91µM*	?	5.17µM*
O=C(CNC(=O)Cc1ccccc1)NCC(=O)N1CCN(C(c2ccccc2)c2ccccc2)CC1	-1.9%	3.0	?	-0.8%	-16.1%
COc1cc(NC(=O)c2cccc3c(-c4cnn(C)c4)coc23)cc(OC)c1OC	?	-75.3*	3.26µM*	?	4.61µM*
Cc1[nH]c2ccccc2c1/C=N/Nc1cccc(C(=O)O)c1	1.0%	18.7	-10.0%	-15.0%	-0.2%
Cc1ccc(-c2nnn3c2nc(N2CCC(C)CC2)c2ccccc23)cc1	/	/	-20.1%	/	2.7%
COc1cc2c(NC3CCN(C)CC3)nc(N3CCN(C)CC3)nc2cc1OCCOCCN(C)C	/	/	-9.2%	/	-14.9%
COC(=O)[C@]12CCCCC=C1N(Cc1ccc(Cl)cc1Cl)C(=O)[C@H](CC(=O)NCc1ccc(OC)c(OC)c1)C2	?	-12.7	?	13µM*	?
SMILES	HT1080NT lethal	IL1B secr inh	DT40 TDP1 no CPT	HT1080 IDH1KD tx	TDP1 cell CPT
O=S(=O)(c1cccc(S(=O)(=O)N2CCCC2)c1)N1CCCCC1	3.8%	42.0	6.0%	0.0%	-0.1%
CCN(CC)c1cc(C)c2cc(NC(=O)c3ccc(OC)c(OC)c3)ccc2n1	/	/	23.1µM*	/	20.6µM*
Oc1ccc(/C=N/Nc2cc(N3CCCC3)nc(N3CCCC3)n2)cc1O	-0.6%	37.2	20.6µM*	-4.8%	18.4µM*
O=C(CSc1nc(-c2ccccc2)cs1)Nc1nccs1	?	36.5	16.4µM*	?	?
COc1cc(Cl)c(C)cc1Nc1nc2ccccc2nc1NS(=O)(=O)c1ccccc1	/	/	-26.9%	/	-15.5%
Cc1nc2c(OCCOc3ccc(F)cc3)cccn2c1N(C)C(=O)CCC1CCCC1	?	-23.1	14.6µM*	?	?
Cc1ccc(NC(=O)CN(C)Cc2nc3ccccc3c(=O)[nH]2)c(Br)c1	-6.2%	?	20.6µM*	-2.0%[9.24 µM]	-45.8%
Cc1ccccc1Nc1c(-c2cccnc2)nc2cccc(C)n12	-12.4%	3.0	20.6µM*	-0.3%	?
Cc1ccc(Cl)cc1N1CCN(C(=O)c2cnc(N3CCOCC3)c3ccccc23)CC1	/	/	6.51µM*	/	5.8µM*
Cc1ccc(N(CC(O)CN2CCCC2)S(=O)(=O)c2ccc(C)cc2)cc1 (stereo unspecified)	-5.1%	-19.7	-11.7%	8.5%	-9.0%
Cc1ccc(S(=O)(=O)N2CCN(C(=O)/C=C/c3ccccc3)CC2)cc1C	1.5%	-10.4	?	-0.6%	?
O=[N+]([O-])c1cc(C(F)(F)F)cc([N+](=O)[O-])c1NCCN1CCNCC1	-1.6%	10.9	20.6µM*	-5.8%	20.6µM*
CC(C)c1ccc(NC(=O)C2(C)Cc3c(-c4ccc5c(c4)OCO5)ccnc3O2)cc1 (stereo unspecified)	-20.8%	57.2	?	-13.6%	23.1µM*
Cc1nnc(NC(=O)CSc2nnc(-c3ccccc3)n2C)s1	12.2%	-4.6	-6.6%	12.5%	-5.9%
CCOc1ccccc1C(=O)N1CCN(C(c2ccccc2)c2ccccc2)CC1	0.0%	-83.3*	?	0.0%	?
O=C(Nc1cc(C(F)(F)F)ccc1N1CCCCC1)c1ccc(Br)o1	1.5%	-3.6	?	0.7%	18.4µM*
O=C1c2cnccc2CN1Cc1ccccc1	16.2%	3.3	-14.5%	23.3%	7.5%
CCN(CC)c1ccc(NC(=O)CN2C(=O)c3cccnc3Sc3ccccc32)c(C)c1	/	/	13µM*	/	16.4µM*
COc1ccc(N2CCN(C(=O)c3[nH]c4ccc(OC)cc4c3C)CC2)cc1	10.3%	-12.9	?	-3.9%	-28.8%

Assay outcomes as filed in PubChem.
